# Experimental data reported in the supplement of paper PMC3334620.
# The full ranking holds about 33,000 sequences; the median of “E-score (-0.5 to 0.5)” is about -0.011, and the highest 2% start at about 0.28. This excerpt belongs to a sample that is enriched for the highest values.
# Target: T1, Gcr1 (UniProt P07261)
# T1 sequence: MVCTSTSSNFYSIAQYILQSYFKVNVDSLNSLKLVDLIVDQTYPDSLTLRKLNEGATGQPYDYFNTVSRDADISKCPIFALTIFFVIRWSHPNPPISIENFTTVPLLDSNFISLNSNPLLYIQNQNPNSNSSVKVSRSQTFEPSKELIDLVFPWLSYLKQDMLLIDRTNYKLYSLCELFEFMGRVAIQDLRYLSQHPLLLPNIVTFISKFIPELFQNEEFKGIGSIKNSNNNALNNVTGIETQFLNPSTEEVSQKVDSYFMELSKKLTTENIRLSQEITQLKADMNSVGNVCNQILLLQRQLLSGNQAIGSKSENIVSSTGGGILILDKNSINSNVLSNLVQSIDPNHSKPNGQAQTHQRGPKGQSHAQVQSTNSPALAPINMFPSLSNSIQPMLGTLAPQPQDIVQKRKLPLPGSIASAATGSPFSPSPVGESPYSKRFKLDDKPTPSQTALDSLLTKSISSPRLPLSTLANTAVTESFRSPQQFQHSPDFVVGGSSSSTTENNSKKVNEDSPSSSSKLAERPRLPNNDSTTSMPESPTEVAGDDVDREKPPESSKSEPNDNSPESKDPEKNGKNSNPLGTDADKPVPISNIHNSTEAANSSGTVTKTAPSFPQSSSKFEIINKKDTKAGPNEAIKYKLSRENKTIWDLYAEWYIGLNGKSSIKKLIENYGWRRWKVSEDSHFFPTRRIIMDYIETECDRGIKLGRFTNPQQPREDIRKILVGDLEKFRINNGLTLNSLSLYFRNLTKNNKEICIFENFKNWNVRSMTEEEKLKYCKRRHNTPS
# Assay: PBM E-score (8-mer binding enrichment) (E-score (-0.5 to 0.5)); higher = stronger / more preferred TF binding
# Conditions: protein concentration: 100 nM; construct: GST-full length
# Summary of the method: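 E-scores (a modified Wilcoxon-Mann-Whitney statistic) were assigned by the Universal PBM Analysis Suite to every ungapped eight-base word pooled with its reverse complement. The input came from universal all-10-mer Agilent arrays made double-stranded by primer extension and probed with GST-tagged yeast transcription factors at about 100-200 nM. Fluorescent anti-GST detected bound protein, and masliner normalised the scans.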
row,Sequence,PBM E-score
1,ATCGTCCA,0.0357
2,CGGGCGCC,0.421
3,GTTCTAAA,0.0776
4,CGGAAGTC,-0.00248
5,ACGCTGCT,0.34
6,CAGCAACG,0.0545
7,TAAGATCA,0.157
8,AACCCTGT,-0.0296
9,AAAATGCG,0.143
10,CAGTGATA,0.0897
11,AGCTTACG,0.0302
12,GTAGGAAC,0.0386
13,AACAGGAG,-0.0445
14,AGAATCTA,0.219
15,AGCACCCC,0.131
16,ACGACGCC,0.217
17,CTTTTGAA,0.1
18,AATAGTGA,0.0209
19,AAGATATT,0.125
20,CGATCTTA,-0.045
21,ATAGTAGG,0.051
22,GGAGTCCC,0.286
23,CGAGCTTA,-0.185
24,CGCCGGGC,-0.0527

row,Sequence,PBM E-score
1,ATAGGCTG,-0.0658
2,CGCCATAG,-0.14
3,ACTGTAGA,-0.079
4,ACATTGCT,0.0699
5,ACGCATCT,0.151
6,TCACTGGA,0.219
7,GACATCCC,0.0126
8,GATGGCCA,-0.214
9,AACTAGGC,0.122
10,ACAGCAGT,-0.0218
11,GCTGCCAA,0.31
12,GATGCCCA,0.378
13,CTGGAAGA,0.0722
14,CCCCTGAA,0.0139
15,CAGAGAAA,-0.0752
16,TGAGCCCA,0.0335
17,GTTCCTTA,0.0517
18,GGTTCCAC,0.305
19,TCCCCAAA,0.226
20,AGGCTGGA,-0.133
21,GGACGCCA,0.418
22,ACAGACAA,0.0204
23,AGGCAGTA,-0.0662
24,GGAGCCAC,0.289

row,Sequence,PBM E-score
1,GGATCAAC,-0.00409
2,TAAAGGAA,0.314
3,AGGGATTC,0.276
4,CACCATAC,0.0726
5,ACGTCCCA,-0.153
6,AACATCCC,-0.109
7,AGATGCCT,0.17
8,AGGGCGCC,0.399
9,CAGCACCA,0.277
10,CGATGCTA,0.266
11,CTAGGAAC,0.149
12,GCCAGAAA,0.236
13,CTAGTGGA,0.298
14,TTTCCAAA,0.178
15,AGTCTCCA,0.0915
16,AGAATCCC,0.321
17,ACCTGTAC,0.0266
18,CAGGCAGC,0.285
19,TCGTCTAA,0.112
20,ACGGTGTC,-0.168
21,CATTGAAC,0.0331
22,CGCTGCCG,0.175
23,AGCTAGAG,-0.226
24,CCGGCGTC,0.402

row,Sequence,PBM E-score
1,TTGAAAAA,0.0707
2,AGATGCCC,0.108
3,AAAAGTAT,-0.0691
4,CCAGATCC,0.185
5,CCGGCTTA,-0.0254
6,ATTAAGGG,0.0551
7,ATGGATAG,-0.00601
8,ACCACAAA,0.236
9,GTAATGGA,0.0927
10,ATGCATCC,-0.00178
11,ACACGAAT,0.319
12,AGGGATGC,0.098
13,GAAGCTTA,0.136
14,AATAGGAT,0.187
15,AGGCAGCA,0.0795
16,AGGCCTAA,-0.0235
17,ACCCGGCA,0.125
18,ATAATGGC,-0.00297
19,TAAGAAGA,0.243
20,CCTGTATA,0.2
21,CCGGATGA,0.112
22,CAGGATGG,-0.132
